Source: PubChem BioAssay
Unmarked numbers belong to inactive results. No rule for the calls is given here.

Biological target: Pantothenate synthetase (Mycobacterium tuberculosis (strain ATCC 25618 / H37Rv)) (UniProt P9WIL5)
Assay: Coupled enzyme confirmation of inhibitors against recombinant Mtb PanC (AID 375);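 also: 0% = full reaction with vehicle and 100% = no enzyme background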
Details: coupled enzyme assay; at 10 µM, hits give high values

Chain of Pantothenate synthetase (Mycobacterium tuberculosis (strain ATCC 25618 / H37Rv)) (P9WIL5 whole entry, looked up): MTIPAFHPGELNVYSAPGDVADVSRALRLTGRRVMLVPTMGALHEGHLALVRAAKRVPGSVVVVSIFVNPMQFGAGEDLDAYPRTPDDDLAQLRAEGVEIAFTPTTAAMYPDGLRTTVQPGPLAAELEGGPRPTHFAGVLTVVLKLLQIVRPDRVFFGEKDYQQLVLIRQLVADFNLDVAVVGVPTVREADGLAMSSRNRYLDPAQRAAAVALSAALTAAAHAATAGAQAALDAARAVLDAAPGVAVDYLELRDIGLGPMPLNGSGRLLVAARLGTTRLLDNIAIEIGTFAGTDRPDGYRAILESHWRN

Structure (SMILES)	inhibition [%]
O=c1[nH]c(SCc2ccc(F)cc2)nc2c1cnn2-c1ccc(F)cc1	0
CCCNC(=O)C1CCN(S(=O)(=O)c2ccc3nc4c(c(C(=O)O)c3c2)CCCCC4)CC1	0
O=C(O)COc1ccc(S(=O)(=O)NCCc2ccccc2)cc1	6
CC(C)Cn1c(=O)c(C2=NS(=O)(=O)c3ccccc3N2)c(O)c2ccccc21	2
Clc1ccc(Cn2c(CN3CCCC3)nc3ccccc32)cc1	8
CCOC(=O)N1CCC(Nc2c(-c3ccc(C)cc3)c(=O)c2=O)CC1	0
CCc1ccccc1NC(=O)c1cnc2n(c1=O)CCS2	2
COCCn1c(C)c(C(=O)O)sc1=S	6
CCOC(=O)c1oc2ccccc2c1CSc1nnnn1-c1ccc(OC)cc1	1
Cc1cc(NS(=O)(=O)c2ccccc2)n(-c2ccccc2)n1	0
C/C(N)=C(/C#N)C(=O)CSc1nnc(Nc2c(C)cccc2C)s1	9
c1cn(C23CC4CC(CC(C4)C2)C3)cn1	0
O=C(Cn1ccc2ccccc2c1=O)NCCC(=O)N1CCN(C(=O)c2ccco2)CC1	9
O=C(NCCSCc1ccco1)Nc1cccc(Cl)c1	3
CN1/C(=C\C(=O)Nc2cccnc2)c2ccccc2CC1(C)C	3
COc1ccccc1NC(=O)NC(N)=O	0
CCOC(=O)C1CCN(c2nc3ccccc3nc2C(C#N)C(=O)OC(C)C)CC1 (stereo not given)	0
COCCCN(C)C1CCN(C(=O)Nc2ccc(F)cc2)CC1	0
N#C[C@@H]1[C@@H]2C(=O)N(c3ccc4c(c3)OCCO4)C(=O)[C@@H]2C2c3ccccc3C=CN21 (stereo not given in full)	2
COc1cc(NC(=O)NC(C)(C(F)(F)F)C(F)(F)F)cc(OC)c1OC	0

Structure (SMILES)	inhibition [%]
CC(=O)c1cccc(NC(=O)N2CCCc3ccccc32)c1	1
CCCSc1nc2c(cnn2-c2ccc(C)cc2)c(=O)[nH]1	0
CCn1ncc(C2=NOC(C(=O)Nc3ccc4c(c3)OCO4)C2)c1C (stereo not given)	0
COc1ccc(C(=O)Nc2ccc(Cl)c(Cl)c2)c(OC)n1	0
CNC(=O)c1ccc2nc(NC(C)=O)sc2c1	0
OC(CCN1CCOCC1)(c1ccc(Cl)cc1)C1CCCCC1 (stereo not given)	0
CCOC(=O)N1CCC(n2c(=S)[nH]c3cc(OC)c(OC)cc3c2=O)CC1	2
CCOC(=O)c1[nH]c(CSc2nnc(-c3ccc(OC)cc3)o2)c(C(=O)OCC)c1C	0
CC1CNCCN1S(=O)(=O)c1cccc2cnccc12 (stereo not given)	5
Cc1ccc(CCNC(=O)C2CCC(=O)N2C2CCCC2)cc1 (stereo not given)	0
O=c1c(-c2ccc(Br)cc2)coc2c(CN3CCOCC3)c(O)ccc12	0
CCOc1ccc2nc(SCc3ccc(C(=O)OC)o3)[nH]c2c1	0
CCCN(C(=O)CSc1nnc(-c2ccoc2C)n1N)C1CCS(=O)(=O)C1 (stereo not given)	0
CCCN(CCC)S(=O)(=O)c1ccc(C(=O)Nc2nnc(-c3cccc(OC)c3)o2)cc1	6
COc1ccc(C(=O)CSc2nnc(CNc3ccc(C)cc3C)o2)cc1	2
CCCNC(=O)c1cc(-c2ccco2)on1	2
CCOc1ccc2nc(NC(=O)CSc3nnnn3C3CCCCC3)sc2c1	1
CCN(CC)c1ccc(NC(=O)c2[nH]c(C)c(C(C)=O)c2C)c(C)c1	0
Cc1ccc(N2CCN(C(=S)c3ccc(N(C)C)cc3)CC2)cc1	10
Cc1cccc(OCC(=O)N2CCN(C(=O)Cc3ccccc3)CC2)c1	1
